PubChem BioAssay (NCI)
Compounds without any hit were thinned out: in the full panel of roughly 83,000, 20% have a hit.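 In brief: 96-well plates, 48 h treatment, single concentration, percent growth endpoint.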 Values without a mark were called inactive. Calls of active or inactive are those of the source. The calls were made as follows: active = growth percent below 10; inactive = the rest.

What was measured:
Assay in all cases: NCI-60 one-dose screen, 48 h (100 = growth as untreated, 0 = no growth, -100 = all killed)
Details in all cases: 10 µM unless noted
[1] = test system: HCT-15 colon
[2] = test system: HT29 colon
[3] = test system: SNB-75 CNS
[4] = test system: SNB-19 CNS
[5] = test system: U251 CNS
[6] = test system: PC-3 prostate
[7] = test system: SK-MEL-5 melanoma
[8] = test system: UACC-62 melanoma
[9] = test system: LOX IMVI melanoma
[10] = test system: SK-MEL-28 melanoma
[11] = test system: SK-MEL-2 melanoma
[12] = test system: EKVX NSCLC
[13] = test system: SN12C renal
[14] = test system: UO-31 renal
[15] = test system: TK-10 renal
[16] = test system: ACHN renal
[17] = test system: CAKI-1 renal
[18] = test system: A498 renal
[19] = test system: CCRF-CEM leukemia
[20] = test system: MOLT-4 leukemia

Structure (SMILES) | growth [1] | growth [2] | growth [3] | growth [4] [%] | growth [5] | growth [6] | growth [7] | growth [8] | growth [9] | growth [10] | growth [11] | growth [12] [%] | growth [13] | growth [14] | growth [15] | growth [16] | growth [17] | growth [18] | growth [19] | growth [20]
COc1ccc(-c2nc3ccccc3n3cccc23)cc1 | 142% | 107% | 107% | 140 | 100% | 78.6% | 99% | 88.3% | 90% | 111% | 111% | 97.2 | 95.1% | 45.7% | 138% | 105% | 85.5% | 99.4% | 89.9% | 101%
CCN1C(=O)N(CC)C2C1NN=c1s/c(=C\c3ccc(Br)cc3)c(=O)n12 (stereo not given) | 11.4% | 5.08% (active) | 26.2% | 21.4 | 16.5% | 18.6% | -4.8% (active) | 39.9% | 25.1% | 59.9% | 24.8% | 38.2 | 33.9% | 35.4% | 52.7% | 29.2% | 23.8% | 12.6% | 11.4% | 12.6%
CC1(C)CN(CCNc2nccc(-c3c(-c4cccc(O)c4)nc4sccn34)n2)S(=O)(=O)N1 | 95.7% | 54.4% | 30.5% | 87.8 | 74% | 50.8% | 58.4% | -8.38% (active) | 18.2% | 20.1% | 24.1% | 108 | 57.6% | 60.5% | 119% | 39.4% | 32.5% | 81.7% | 49.6% | 71.8%
O=[N+]([O-])c1ccc(SSc2ccc([N+](=O)[O-])cc2Cl)c(Cl)c1 | 105% | 98.2% | 84% | 99.5 | 89.6% | 93.2% | 95.5% | 79.7% | 77.3% | 109% | 104% | 87.9 | 93.4% | 64.7% | 105% | 97.7% | 87.7% | 22.7% | 98.9% | 78.1%
CC1(C)OC2OC3C(CN)OC(c4ccccc4)OC3C2O1 (stereo not given) | 125% | 106% | 92.4% | 110 | 104% | 97.1% | 106% | 105% | 97.9% | 114% | 103% | 103 | 103% | 103% | 104% | 103% | 92.5% | 96.8% | 104% | 5.53% (active)
C=C1C[C@@]2(C)C(CC[C@]3(C)C2CC=C2C4CC(C)(C)C[C@@H](OC(=O)/C(C)=C\C)[C@]4(C(=O)O)CC[C@]23C)C(C)(C)C1=O (stereo not given in full) | -16.7% (active) | -20.1% (active) | 52.5% | 27.6 | -47.9% (active) | -6.78% (active) | 26.4% | -12.6% (active) | -65.7% (active) | 2.5% (active) | 18.8% | 31.7 | 6.55% (active) | -74.6% (active) | 17.2% | -83.8% (active) | -7.09% (active) | -17.4% (active) | 2.34% (active) | 7.64% (active)
COc1ccc(-c2nc3c(c(-c4ccc(Cl)cc4)nn3-c3ccccc3)c(-c3ccc(O)cc3)c2C#N)cc1 | 29.7% | 23% | 35.1% | 62.1 | 33.7% | 23.9% | 42.9% | 56.9% | 12.4% | 59.2% | 62.4% | 49.6 | -26.7% (active) | 36.8% | 93.7% | 50.7% | 40.1% | 61.4% | 12.6% | 14.4%
Clc1ccc(-c2cnc3nonc3n2)s1 | 54.4% | 83% | 102% | 91.4 | 87.9% | 51.8% | 24.5% | 54.9% | 36.5% | 94.4% | 93.6% | 107 | 92.6% | 64% | 103% | 81.9% | 94.1% | 93.9% | 11.3% | 47.2%
CCN(CC)c1ccc2c(cc1=O)[C@@H](NC(C)=O)CCc1cc(OC)c(OC)c(OC)c1-2 | 30% | -26.4% (active) | 22.1% | 40.8 | 11.8% | 31.7% | 7.17% (active) | 19.4% | 25.1% | 62.3% | 4.73% (active) | 44.6 | 32.9% | 58.3% | 30.8% | 30.3% | 64.3% | -15.9% (active) | 9.47% (active) | 2.09% (active)
C/C(=N\Nc1ccc([N+](=O)[O-])cn1)c1ccc(N)cc1 | 95.1% | 101% | 94.4% | 95.9 | 95.7% | 94.1% | 101% | 99.1% | 100% | 113% | 100% | 109 | 94.8% | 87.7% | 105% | 97.8% | 101% | 82.4% | 96.3% | -11.7% (active)
COc1ccc(-c2cnnn2-c2nonc2-n2cccc2)cc1 | 21.4% | 8.25% (active) | -15.9% (active) | 37.6 | 22.1% | 28.8% | 31.9% | 24.1% | 34.1% | 18.4% | 54.6% | 55.6 | 43.9% | 44.2% | 63.7% | 48.2% | 45.5% | -4.22% (active) | 14.1% | 5.61% (active)
C=C1C(=O)O[C@H]2[C@H]1CC/C(COC(=O)NCc1cccc(OC)c1)=C\CC[C@@]1(C)O[C@@H]21 | -3.38% (active) | -29.9% (active) | 71.1% | 69.9 | 39.4% | 40.1% | 29.8% | 31.5% | 5.61% (active) | 22.5% | 40.9% | 54.8 | 31.6% | -9.04% (active) | -11.7% (active) | 2.37% (active) | 10.4% | 81.1% | -15% (active) | -7.57% (active)
COc1ccc(-c2cnc(-c3ccncc3-c3cccc(OC)c3)o2)cc1 | 7.4% (active) | -36.6% (active) | 41.2% | 25.8 | 24.3% | 16.9% | -20.4% (active) | 24.9% | 27.3% | 57.6% | 5.27% (active) | 58.1 | 15% | 42.6% | 30.5% | 17.1% | 32% | 35.3% | 3.12% (active) | 11.5%
O=[N+]([O-])c1ccc(N/N=C\c2ccc(O)cc2O)nc1 | 29.8% | 90.2% | 53.6% | 58.6 | 28.4% | 49.5% | 13.7% | 43.9% | 24.7% | 64.1% | 28.9% | 29.3 | 50.9% | 28.1% | 22.7% | 26.8% | 4.77% (active) | 107% | 18.8% | 13.6%
O=C1N(Cc2ccccc2Cl)c2ccccc2C12NN=C(c1ccccc1)S2 (stereo not given) | 35.3% | 107% | 71.8% | 53 | 36.1% | 45.1% | 53.3% | 58.6% | 42.3% | 78.6% | 91.3% | 58.1 | 64.1% | 54.2% | 105% | 59.4% | 47.4% | 52.8% | 57.3% | 53.6%
CC1CCN(CCCCCOc2ccc3oc4ccc(Cl)cc4c(=O)c3c2)CC1 | -21.5% (active) | 1.54% (active) | 93.5% | 79.6 | 49.5% | 55.1% | 11.6% | -43.5% (active) | 7.78% (active) | 64.7% | 88.1% | 75.1 | 70.9% | 63.1% | 75.7% | 93.8% | 80.3% | 78.7% | 40.4% | 26.6%
